The results in this text go back to publication PMC7862700, “An all-to-all approach to the identification of sequence-specific readers for epigenetic DNA modifications on cytosine”.

Assay in all cases: DAPPL (digital affinity profiling via proximity ligation, sequencing); 10 mM Tris-HCl pH 7.5, 50 mM NaCl, 1 mM DTT, 4% glycerol, room temperature, 30 min; GST-TFs on glutathione beads, 16-mer random dsDNA library, 0.1% formaldehyde crosslink after washing; high values mean tight binding
What all share (settings): protein: recombinant; tags: N-terminal GST; dsDNA, one strand shown

The target in one assay is T1, FLI1 (Homo sapiens, UniProt Q01543 1-452).
T1 sequence: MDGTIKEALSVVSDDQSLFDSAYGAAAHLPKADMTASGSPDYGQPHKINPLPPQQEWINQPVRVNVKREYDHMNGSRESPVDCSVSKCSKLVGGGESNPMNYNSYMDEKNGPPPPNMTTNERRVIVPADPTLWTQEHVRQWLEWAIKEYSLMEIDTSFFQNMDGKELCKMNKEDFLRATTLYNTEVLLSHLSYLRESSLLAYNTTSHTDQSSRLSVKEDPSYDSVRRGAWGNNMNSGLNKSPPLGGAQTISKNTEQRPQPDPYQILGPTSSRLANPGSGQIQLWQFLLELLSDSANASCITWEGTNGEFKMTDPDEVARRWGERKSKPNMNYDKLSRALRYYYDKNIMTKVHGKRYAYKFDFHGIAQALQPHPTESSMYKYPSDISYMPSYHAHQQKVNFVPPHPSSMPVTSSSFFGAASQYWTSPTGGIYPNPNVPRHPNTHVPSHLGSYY
The method, boiled down:
(§1)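 Beads coated with glutathione captured GST-fused human transcription factors that had been expressed in yeast, and the factors were then given DNA barcodes and pooled with a tag-only sample. The pools were incubated with 200 nmole of a random double-stranded 16-mer DNA library in Tris/NaCl/DTT/glycerol buffer for 30 min at room temperature, washed, crosslinked with 0.1% formaldehyde and proximity-ligated with BsaI/T4 ligase at 37 °C for 1 h. PCR amplification and Illumina NextSeq500 sequencing came last. Binding signal is each hexamer's read frequency for a factor divided by its frequency for the tag-only sample.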

In another assay the target is T2, GABPA (Homo sapiens, UniProt Q06546 1-454).
T2 sequence: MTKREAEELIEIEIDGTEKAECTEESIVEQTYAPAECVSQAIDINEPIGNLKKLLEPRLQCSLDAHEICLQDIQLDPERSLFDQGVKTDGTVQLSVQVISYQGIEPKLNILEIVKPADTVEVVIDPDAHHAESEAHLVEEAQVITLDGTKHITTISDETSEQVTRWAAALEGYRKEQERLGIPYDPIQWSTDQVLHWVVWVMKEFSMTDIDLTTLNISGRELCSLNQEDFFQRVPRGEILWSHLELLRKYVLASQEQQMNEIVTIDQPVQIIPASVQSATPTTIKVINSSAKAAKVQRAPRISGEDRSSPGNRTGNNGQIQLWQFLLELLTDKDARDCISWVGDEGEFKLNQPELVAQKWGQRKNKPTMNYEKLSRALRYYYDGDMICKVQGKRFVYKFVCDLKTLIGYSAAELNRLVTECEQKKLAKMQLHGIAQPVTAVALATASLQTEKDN
In a few lines:
as §1

In another assay the target is T3, ERG (Homo sapiens, UniProt P11308 1-479).
T3 sequence: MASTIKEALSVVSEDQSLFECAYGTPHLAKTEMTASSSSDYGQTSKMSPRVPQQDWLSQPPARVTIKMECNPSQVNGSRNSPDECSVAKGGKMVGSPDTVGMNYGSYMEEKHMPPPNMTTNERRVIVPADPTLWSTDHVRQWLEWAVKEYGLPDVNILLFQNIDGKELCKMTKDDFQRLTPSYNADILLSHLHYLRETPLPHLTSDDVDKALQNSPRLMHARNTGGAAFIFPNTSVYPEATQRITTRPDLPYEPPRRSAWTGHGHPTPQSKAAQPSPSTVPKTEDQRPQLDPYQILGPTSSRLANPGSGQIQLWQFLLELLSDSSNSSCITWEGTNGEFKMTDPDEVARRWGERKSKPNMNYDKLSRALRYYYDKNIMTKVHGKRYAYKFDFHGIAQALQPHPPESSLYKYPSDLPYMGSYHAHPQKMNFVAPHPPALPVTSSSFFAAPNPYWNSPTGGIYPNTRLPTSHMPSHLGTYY
In a few lines: as §1

In the next assay the target is ELF1 (Homo sapiens, UniProt P32519 1-619). In a few lines:
as §1

The next assay concerns the target SPIB (Homo sapiens, UniProt Q01892 1-262). In a few lines: as §1
The target in another assay is T4, ELK3 (Homo sapiens, UniProt P41970 1-407).
T4 sequence: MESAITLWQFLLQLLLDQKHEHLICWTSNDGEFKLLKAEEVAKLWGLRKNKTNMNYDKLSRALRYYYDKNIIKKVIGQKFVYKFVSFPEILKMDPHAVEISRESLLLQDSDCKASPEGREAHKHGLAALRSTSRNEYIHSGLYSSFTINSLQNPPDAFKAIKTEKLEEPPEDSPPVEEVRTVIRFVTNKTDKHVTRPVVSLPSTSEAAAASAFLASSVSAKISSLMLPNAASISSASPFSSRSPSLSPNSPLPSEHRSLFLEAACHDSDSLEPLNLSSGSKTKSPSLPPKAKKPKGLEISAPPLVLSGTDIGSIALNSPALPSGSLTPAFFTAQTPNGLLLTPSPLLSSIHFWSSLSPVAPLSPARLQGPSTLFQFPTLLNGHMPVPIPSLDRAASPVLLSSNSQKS
The method, boiled down: as §1

The target of a further assay is ETV5 (Homo sapiens, UniProt P41161 1-510). In a few lines: as §1
In a further assay the target is T5, SPIC (Homo sapiens, UniProt Q8N5J4 1-248).
T5 sequence: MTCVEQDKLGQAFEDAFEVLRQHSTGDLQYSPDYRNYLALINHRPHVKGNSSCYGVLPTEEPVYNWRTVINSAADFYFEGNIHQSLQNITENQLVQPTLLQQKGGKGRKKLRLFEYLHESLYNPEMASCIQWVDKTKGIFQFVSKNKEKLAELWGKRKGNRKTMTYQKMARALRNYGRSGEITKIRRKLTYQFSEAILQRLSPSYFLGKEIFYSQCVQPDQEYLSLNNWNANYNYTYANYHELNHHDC
The method, boiled down:
as §1

The target of another assay is ELF4 (Homo sapiens, UniProt Q99607 1-663). In a few lines: as §1
For a further assay, the target named is ETV1 (Homo sapiens, UniProt P50549 1-477). The method, boiled down:
as §1

The target of a further assay is T6, ELF5 (Homo sapiens, UniProt Q9UKW6-2 1-255).
T6 sequence: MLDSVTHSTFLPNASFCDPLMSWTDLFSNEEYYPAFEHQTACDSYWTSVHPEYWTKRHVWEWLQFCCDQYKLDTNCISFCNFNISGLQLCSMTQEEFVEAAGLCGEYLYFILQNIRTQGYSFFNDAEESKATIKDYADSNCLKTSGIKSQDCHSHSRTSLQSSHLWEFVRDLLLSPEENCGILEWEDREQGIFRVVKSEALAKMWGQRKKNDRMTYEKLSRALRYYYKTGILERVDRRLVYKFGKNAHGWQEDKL
The method, boiled down: as §1

The next assay has as its target T7, ELK1 (Homo sapiens, UniProt P19419 1-428).
T7 sequence: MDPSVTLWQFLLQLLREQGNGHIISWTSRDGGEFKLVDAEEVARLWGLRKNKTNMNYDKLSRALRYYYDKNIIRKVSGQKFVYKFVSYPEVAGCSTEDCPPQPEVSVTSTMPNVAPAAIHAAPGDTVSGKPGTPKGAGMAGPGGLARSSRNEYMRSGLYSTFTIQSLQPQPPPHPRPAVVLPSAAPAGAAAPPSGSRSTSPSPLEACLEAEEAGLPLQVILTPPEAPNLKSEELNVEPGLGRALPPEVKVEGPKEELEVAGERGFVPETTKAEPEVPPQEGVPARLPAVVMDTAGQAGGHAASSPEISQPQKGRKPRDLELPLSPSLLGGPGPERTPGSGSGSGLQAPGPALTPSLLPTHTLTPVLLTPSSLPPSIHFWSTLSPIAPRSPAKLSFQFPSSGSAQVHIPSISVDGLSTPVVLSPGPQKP
In a few lines: as §1

A further assay concerns the target T8, EHF (Homo sapiens, UniProt Q9NZC4 1-300).
T8 sequence: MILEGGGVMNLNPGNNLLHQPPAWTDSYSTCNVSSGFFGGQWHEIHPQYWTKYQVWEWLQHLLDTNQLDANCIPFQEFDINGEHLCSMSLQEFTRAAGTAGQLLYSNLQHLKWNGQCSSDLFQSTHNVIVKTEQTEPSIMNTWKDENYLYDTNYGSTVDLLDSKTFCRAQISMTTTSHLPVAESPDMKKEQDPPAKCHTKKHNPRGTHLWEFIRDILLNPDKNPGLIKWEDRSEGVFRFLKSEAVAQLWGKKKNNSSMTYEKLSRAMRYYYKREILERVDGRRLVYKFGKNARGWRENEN
The method, boiled down: as §1

The target of a further assay is SPI1 (Homo sapiens, UniProt P17947 1-270). The method, boiled down:
as §1

A further assay concerns the target T9, ERF (Homo sapiens, UniProt P50548 1-548).
T9 sequence: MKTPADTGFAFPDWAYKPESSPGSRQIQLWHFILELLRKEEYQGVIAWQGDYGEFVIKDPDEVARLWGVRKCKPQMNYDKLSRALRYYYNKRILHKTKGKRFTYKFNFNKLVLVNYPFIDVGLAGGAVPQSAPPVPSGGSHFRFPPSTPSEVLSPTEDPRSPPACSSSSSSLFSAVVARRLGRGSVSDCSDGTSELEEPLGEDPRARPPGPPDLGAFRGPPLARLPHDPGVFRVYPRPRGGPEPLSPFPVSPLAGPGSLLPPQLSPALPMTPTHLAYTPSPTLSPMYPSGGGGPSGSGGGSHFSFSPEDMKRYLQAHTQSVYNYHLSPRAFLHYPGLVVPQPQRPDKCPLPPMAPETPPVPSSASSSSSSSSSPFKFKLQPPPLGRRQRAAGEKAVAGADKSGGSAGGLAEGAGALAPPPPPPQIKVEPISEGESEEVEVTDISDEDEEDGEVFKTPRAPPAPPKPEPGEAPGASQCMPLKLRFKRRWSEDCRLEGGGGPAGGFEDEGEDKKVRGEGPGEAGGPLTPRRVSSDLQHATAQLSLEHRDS
The method, boiled down: as §1

A further assay deals with T10, ETV3L (Homo sapiens, UniProt Q6ZN32 1-361).
T10 sequence: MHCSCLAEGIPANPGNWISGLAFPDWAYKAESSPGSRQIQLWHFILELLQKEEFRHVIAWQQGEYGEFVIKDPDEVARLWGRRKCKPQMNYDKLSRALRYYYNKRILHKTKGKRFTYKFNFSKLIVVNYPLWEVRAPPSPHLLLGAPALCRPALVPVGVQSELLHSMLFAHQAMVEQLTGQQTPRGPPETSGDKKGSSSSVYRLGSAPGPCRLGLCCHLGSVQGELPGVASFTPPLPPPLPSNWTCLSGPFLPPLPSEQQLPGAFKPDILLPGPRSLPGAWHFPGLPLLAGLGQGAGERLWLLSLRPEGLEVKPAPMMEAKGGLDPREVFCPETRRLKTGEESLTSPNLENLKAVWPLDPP
The method, boiled down: as §1

For the next assay, the target named is T11, ETV3 (Homo sapiens, UniProt P41162-2 1-143).
T11 sequence: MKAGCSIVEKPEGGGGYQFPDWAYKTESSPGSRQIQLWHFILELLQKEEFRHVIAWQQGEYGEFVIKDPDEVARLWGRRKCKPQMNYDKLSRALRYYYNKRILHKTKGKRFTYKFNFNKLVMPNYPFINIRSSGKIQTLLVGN
The method, boiled down: as §1

A further assay deals with ETV6 (Homo sapiens, UniProt P41212 1-452). In a few lines:
as §1

Sequence of ELF4 (Q99607 whole entry): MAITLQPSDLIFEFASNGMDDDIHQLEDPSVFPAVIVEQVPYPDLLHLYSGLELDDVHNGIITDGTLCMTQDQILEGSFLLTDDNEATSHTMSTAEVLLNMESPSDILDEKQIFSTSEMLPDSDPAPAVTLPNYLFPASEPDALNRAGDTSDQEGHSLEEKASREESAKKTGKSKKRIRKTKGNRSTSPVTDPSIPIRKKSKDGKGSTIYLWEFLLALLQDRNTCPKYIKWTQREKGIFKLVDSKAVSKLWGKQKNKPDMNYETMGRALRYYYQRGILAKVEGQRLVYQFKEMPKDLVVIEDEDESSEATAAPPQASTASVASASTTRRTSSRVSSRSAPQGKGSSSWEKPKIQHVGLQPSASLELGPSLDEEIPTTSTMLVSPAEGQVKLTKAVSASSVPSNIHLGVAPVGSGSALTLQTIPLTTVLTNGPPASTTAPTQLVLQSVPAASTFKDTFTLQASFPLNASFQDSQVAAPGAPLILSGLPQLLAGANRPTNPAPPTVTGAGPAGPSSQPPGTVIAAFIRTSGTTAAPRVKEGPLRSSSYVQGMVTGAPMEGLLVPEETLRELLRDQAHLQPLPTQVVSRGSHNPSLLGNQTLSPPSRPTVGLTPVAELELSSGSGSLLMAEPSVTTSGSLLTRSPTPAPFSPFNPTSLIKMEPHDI
Sequence of ETV5 (P41161 whole entry): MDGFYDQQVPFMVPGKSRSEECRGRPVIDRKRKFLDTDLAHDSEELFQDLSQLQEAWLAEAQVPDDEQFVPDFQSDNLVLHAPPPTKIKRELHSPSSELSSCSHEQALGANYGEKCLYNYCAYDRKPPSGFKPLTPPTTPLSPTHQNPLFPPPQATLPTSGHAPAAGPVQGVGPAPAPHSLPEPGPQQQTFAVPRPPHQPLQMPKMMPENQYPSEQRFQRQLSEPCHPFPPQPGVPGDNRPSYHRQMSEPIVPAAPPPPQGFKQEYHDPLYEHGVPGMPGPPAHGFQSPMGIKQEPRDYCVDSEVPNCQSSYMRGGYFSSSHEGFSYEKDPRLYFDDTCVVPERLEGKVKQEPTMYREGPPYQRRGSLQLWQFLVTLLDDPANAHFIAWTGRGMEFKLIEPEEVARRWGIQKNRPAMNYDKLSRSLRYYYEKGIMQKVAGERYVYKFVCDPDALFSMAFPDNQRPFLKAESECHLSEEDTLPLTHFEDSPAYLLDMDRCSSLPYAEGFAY
Sequence of SPIB (Q01892 whole entry): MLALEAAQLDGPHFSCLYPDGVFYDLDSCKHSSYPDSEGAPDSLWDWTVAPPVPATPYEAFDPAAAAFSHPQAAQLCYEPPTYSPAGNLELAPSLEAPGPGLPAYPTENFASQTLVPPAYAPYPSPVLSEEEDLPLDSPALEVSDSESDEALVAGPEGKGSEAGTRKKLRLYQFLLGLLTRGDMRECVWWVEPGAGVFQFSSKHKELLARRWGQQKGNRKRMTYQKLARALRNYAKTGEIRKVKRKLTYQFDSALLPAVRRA
Sequence of ETV1 (P50549 whole entry): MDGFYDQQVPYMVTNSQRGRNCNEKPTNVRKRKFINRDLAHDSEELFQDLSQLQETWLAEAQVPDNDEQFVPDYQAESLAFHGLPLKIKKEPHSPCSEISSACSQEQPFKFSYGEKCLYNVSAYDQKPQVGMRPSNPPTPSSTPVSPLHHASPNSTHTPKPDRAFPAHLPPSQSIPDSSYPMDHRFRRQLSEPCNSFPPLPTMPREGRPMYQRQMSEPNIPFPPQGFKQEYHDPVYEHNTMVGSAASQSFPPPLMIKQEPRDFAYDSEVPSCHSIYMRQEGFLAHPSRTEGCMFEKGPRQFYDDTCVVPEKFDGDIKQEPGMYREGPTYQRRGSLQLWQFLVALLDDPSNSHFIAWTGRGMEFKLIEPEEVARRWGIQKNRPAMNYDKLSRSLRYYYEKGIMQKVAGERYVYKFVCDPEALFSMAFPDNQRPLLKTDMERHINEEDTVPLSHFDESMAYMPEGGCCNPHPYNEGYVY
Sequence of ETV6 (P41212 whole entry): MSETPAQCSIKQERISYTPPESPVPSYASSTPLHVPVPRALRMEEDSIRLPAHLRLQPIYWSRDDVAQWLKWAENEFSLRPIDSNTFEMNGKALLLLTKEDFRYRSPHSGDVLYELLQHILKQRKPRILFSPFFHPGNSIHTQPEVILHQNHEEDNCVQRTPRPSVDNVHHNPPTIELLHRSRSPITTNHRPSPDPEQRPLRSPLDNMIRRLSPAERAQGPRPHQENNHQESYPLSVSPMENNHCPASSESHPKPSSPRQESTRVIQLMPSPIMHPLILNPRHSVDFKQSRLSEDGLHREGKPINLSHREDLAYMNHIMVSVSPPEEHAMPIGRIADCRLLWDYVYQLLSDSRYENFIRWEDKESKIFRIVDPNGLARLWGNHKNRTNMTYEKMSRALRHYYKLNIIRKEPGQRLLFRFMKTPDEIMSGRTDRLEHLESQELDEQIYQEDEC
Sequence of ELF1 (P32519 whole entry): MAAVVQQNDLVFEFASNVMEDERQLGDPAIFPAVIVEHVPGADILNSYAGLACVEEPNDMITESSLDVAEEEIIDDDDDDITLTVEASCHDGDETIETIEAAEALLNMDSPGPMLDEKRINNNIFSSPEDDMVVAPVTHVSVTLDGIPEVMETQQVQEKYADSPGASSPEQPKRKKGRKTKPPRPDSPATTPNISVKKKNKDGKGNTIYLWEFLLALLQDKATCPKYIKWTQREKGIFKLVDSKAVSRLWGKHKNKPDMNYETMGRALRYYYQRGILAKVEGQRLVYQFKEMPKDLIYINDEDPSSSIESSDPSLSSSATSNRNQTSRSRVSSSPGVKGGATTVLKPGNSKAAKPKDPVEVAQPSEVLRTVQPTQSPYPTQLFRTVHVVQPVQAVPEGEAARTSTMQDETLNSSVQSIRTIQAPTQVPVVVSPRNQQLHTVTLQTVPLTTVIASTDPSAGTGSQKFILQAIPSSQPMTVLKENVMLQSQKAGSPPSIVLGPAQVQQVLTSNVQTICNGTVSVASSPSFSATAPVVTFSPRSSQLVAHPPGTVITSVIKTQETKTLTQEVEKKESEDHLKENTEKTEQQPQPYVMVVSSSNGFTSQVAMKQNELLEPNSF

In the case of TACGGT, the binding signal is 1.01 fold enrichment (6-mer frequency, TF over GST control) in the assay with FLI1; 1.02 fold enrichment (6-mer frequency, TF over GST control) with GABPA; 1.02 fold enrichment (6-mer frequency, TF over GST control) with ERG; 1.01 fold enrichment (6-mer frequency, TF over GST control) in the assay with ELF1; 1.02 fold enrichment (6-mer frequency, TF over GST control) in the assay with SPIB; 1.11 fold enrichment (6-mer frequency, TF over GST control) with ELK3. Besides, the binding signal was 1.04 fold enrichment (6-mer frequency, TF over GST control) with ETV5; 1.02 fold enrichment (6-mer frequency, TF over GST control) in the assay with SPIC; 1.05 fold enrichment (6-mer frequency, TF over GST control) in the assay with ELF4; 1.01 fold enrichment (6-mer frequency, TF over GST control) with ETV1; 1.04 fold enrichment (6-mer frequency, TF over GST control) with ELF5.

Turning to ATAAGG, the binding signal was 1.07 fold enrichment (6-mer frequency, TF over GST control) with FLI1; 1.01 fold enrichment (6-mer frequency, TF over GST control) with ELK1; 1.02 fold enrichment (6-mer frequency, TF over GST control) in the assay with GABPA; 1.07 fold enrichment (6-mer frequency, TF over GST control) in the assay with ERG; 1.05 fold enrichment (6-mer frequency, TF over GST control) with EHF; 1.05 fold enrichment (6-mer frequency, TF over GST control) with SPI1. The binding signal in the assay with SPIB was 1.01 fold enrichment (6-mer frequency, TF over GST control); with ELK3 it was 1.19 fold enrichment (6-mer frequency, TF over GST control); in the assay with ETV5, 1.04 fold enrichment (6-mer frequency, TF over GST control); in the assay with SPIC it was 1.12 fold enrichment (6-mer frequency, TF over GST control); in the assay with ELF4, 1.06 fold enrichment (6-mer frequency, TF over GST control); with ETV1, 1.03 fold enrichment (6-mer frequency, TF over GST control). In addition, the binding signal with ERF is 1.05 fold enrichment (6-mer frequency, TF over GST control); with ETV3L, 1.01 fold enrichment (6-mer frequency, TF over GST control); with ELF5, 1.25 fold enrichment (6-mer frequency, TF over GST control); with ETV3 it was 1.05 fold enrichment (6-mer frequency, TF over GST control); in the assay with ETV6 it was 1.07 fold enrichment (6-mer frequency, TF over GST control).
